The panel holds about 83,000 compounds, 20% with a hit somewhere; the sample as a whole holds those more often.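 Negative percent growth values reflect cell death: -40 means 40% of the cells present at the start died, and -100 means all died.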 Activity calls are given as the source filed them.
Tested on: A498 renal
Test: NCI-60 one-dose screen, 48 h (100 = growth as untreated, 0 = no growth, -100 = all killed)
Conditions: 10 µM unless noted
Procedure: Growth inhibition of the A498 human tumor cell line is measured as a screen for anti-cancer activity. Cells are grown in 96 well plates and exposed to the test compound for 48 hours. Compounds are tested at a single concentration, which is 10^-5 M for most compounds. The reported endpoint is percent growth (GI% or GIPRCNT), where numbers from 0 - 100% represent growth inhibition, and numbers from -100% - 0 represent cell death. For example, a value of 40 represents 60% growth inhibition. A value of 0 means no net growth occurred over the course of the experiment. A value of -40 indicates 40% of cells at the beginning of the experiment died by the end of the experiment. A value of -100 means all cells are dead at the end of the experiment.
NCI-60 Human Tumor Cell Lines Screen was performed using the standard one-dose NCI protocol, which is described in more detail at https://dtp.cancer.gov/discovery_development/nci-60/default.htm.
Compounds with GIPRCNT values below 10 were considered active. Activity score was based on GIPRCNT using the following formula: […]
Score is 0 for GIPRCNT values of 100 or above, 50 for GIPRCNT values of 0, and 100 for GIPRCNT values of -100.

Row | SMILES | growth
1 | COc1ccc(C(C)=O)cc1S(=O)(=O)Nc1c(N)nc(SC)[nH]c1=O | 106% (inactive)
2 | COc1cc(OCc2cccc(Br)c2C)cc(OC)c1C=O | -88.7% (active)
3 | O=C(Nc1nc2cc(C(=O)N3CCN(C(c4ccccc4)c4ccccc4)CC3)ccc2o1)c1ccc(NC2CCCCC2)c([N+](=O)[O-])c1 | 76.2% (inactive)
4 | Cc1csc(Nc2nc(-c3ccccn3)nc(C(Cl)(Cl)Cl)n2)n1 | 90.7% (inactive)
5 | O=c1c2ccccc2n2cnc3ccc(Cl)c1c32 | 54.1% (inactive)
6 | Cc1cc(C(=O)Nc2ncc(Cc3cccc(C(F)(F)F)c3)s2)c2ccccc2n1 | 0.174% (active)
7 | CC(=O)c1c(C)nc(SCC(=O)Nc2cccc(O)c2)n1-c1ccc(Cl)cc1 | 91.9% (inactive)
8 | N#CSc1c[nH]c2cccc(/C=C/C(=O)/C=C(/C=C/c3cccc4[nH]cc(SC#N)c34)OB(F)F)c12 | 28.2% (inactive)
9 | [O-]/[N+](=C\c1ccc(-n2cc(Cc3ccccc3Cc3cn(-c4ccc(/C=[N+](/[O-])c5ccccc5)cc4)nn3)nn2)cc1)c1ccccc1 | 83.3% (inactive)
10 | O=C(CN1C(=O)S/C(=C\C(Cl)=C\c2ccccc2)C1=O)NCCc1ccc(O)cc1 | 94.2% (inactive)
11 | O=[N+]([O-])c1ccc(O)cc1Br | 81.6% (inactive)
12 | COc1ccc(C/C(C)=C(\c2ccc(Cl)cc2)c2ccc(OCCN3CCCCC3)cc2)cc1 | 120% (inactive)
13 | CCN(CC)Cc1cc(C=C2C(=O)NC(=S)NC2=O)cc(OC)c1O | 98.8% (inactive)
14 | C=C1C(=O)O[C@H]2[C@H]1CC/C(COC(=O)NCc1ccc(Cn3c(=O)sn(CCCCC)c3=O)cc1)=C\CC[C@@]1(C)O[C@@H]21 | 84.9% (inactive)
15 | CC(=O)Oc1ccc(N2C(=O)C(Cl)=C(Nc3cccc(C(F)(F)F)c3)C2=O)cc1 | 92% (inactive)
16 | CCOC(=O)n1cc(-c2nonc2-c2cn(C(=O)OCC)c3ccc(Br)cc23)c2ccccc21 | 82.3% (inactive)
17 | N#Cc1nc(-c2ccccc2)oc1S(=O)(=O)N1CCN(c2ccccc2)CC1 | 95.1% (inactive)
18 | COc1cc(-c2nc3sccn3c2-c2ccnc(NCCNS(=O)(=O)c3ccccc3)n2)ccc1F | 48.9% (inactive)
19 | C[PH+](c1nc2ccccc2nc1[PH+](C)C(C)(C)C)C(C)(C)C.C[PH+](c1nc2ccccc2nc1[PH+](C)C(C)(C)C)C(C)(C)C.[Au+].[Cl-] (stereo not given) | -99.1% (active)
20 | N#Cc1nc(-c2ccc(Cl)cc2)oc1S(=O)(=O)N1CCN(c2ccc(F)cc2)CC1 | 78.6% (inactive)

Row | SMILES | growth
21 | Cc1ccc(C(=O)c2ccc(CC(=O)N/N=C/c3ccccc3O)n2C)cc1 | 82% (inactive)
22 | CSc1nc2ccccc2cc1/C=[N+](\[O-])c1ccccc1 | 102% (inactive)
23 | Oc1ccc(Cl)cc1/C=N\NC(=S)N/N=C/c1cc(Cl)ccc1O | 37.5% (inactive)
24 | CC1=C([Se]CC(OC(=O)CC[Se]c2ccccc2)C(=O)NC(C)(C)C)C(=O)c2ccccc2C1=O (stereo not given) | -26.4% (active)
25 | CN(C)c1ccc(-c2c(C#N)c(N)nn2C(=O)c2ccc(NC(=O)c3ccccn3)cc2)cc1 | 96.6% (inactive)
26 | CCOC(=O)NC(C)C | 117% (inactive)
27 | C=C1C(=O)O[C@H]2[C@H]1CC/C(COC(=O)C(=O)c1cn(C)c3ccc(Cl)cc13)=C\CC[C@@]1(C)O[C@@H]21 | -96.9% (active)
28 | CC(C)(C)CC(C)(C)NC(=O)Nc1ncccc1OCc1ccccc1 | 92.7% (inactive)
29 | Clc1ccc(/C=N\N=C\c2ccc(Cl)c(Cl)c2)cc1Cl | 108% (inactive)
30 | CCc1ccccc1-n1c(-c2ccc(OC)cc2)cc(-c2ccc(OC)cc2)c(C#N)c1=O | 69.5% (inactive)
31 | O=C1NC2(Nc3ccccc31)C(=O)Nc1c(Cl)cc(Cl)cc12 (stereo not given) | 106% (inactive)
32 | NC(=O)C(=O)c1ccccc1NC=O | 120% (inactive)
33 | COC1=CC(c2ccc[nH]2)=N/C1=C\c1[nH]c(C)c(CC(=O)OCc2ccccc2)c1CCC(=O)OCc1ccccc1 | -54.1% (active)
34 | CCO/C=N/C1=C(C#N)C(c2ccc(Cl)cc2)c2sc3c(F)cccc3c2O1 (stereo not given) | 56.5% (inactive)
35 | CCN(CC)c1ccc(\C=N/N=C(N)/C(N)=N\N=C/c2ccc(N(CC)CC)cc2)cc1 | 102% (inactive)
36 | O=S(=O)(Nc1cc(Cl)ccc1Cl)c1ccc(-c2cnc(C3CC3)o2)cc1 | -7.01% (active)
37 | NS(=O)(=O)c1ccccc1NC(=O)Nc1nc2ccccc2s1 | 97.6% (inactive)
38 | CC(C)Cn1cnc2c(=O)[nH]c(N)nc21 | 94.1% (inactive)
39 | CN1C(=O)/C(=C\c2nc([P+](c3ccccc3)(c3ccccc3)c3ccccc3)c(N3CCOCC3)o2)SC1=S | 85.6% (inactive)
40 | COc1ccc(-c2cc(-c3cccnc3)nc3sc4c(=O)[nH]c(-c5ccc(Cl)cc5)nc4c23)cc1OC | 91.2% (inactive)

Source: PubChem BioAssay (NCI)
